Measured values as given in PubChem BioAssay (NCI).
The panel holds about 83,000 compounds, 20% with a hit somewhere; the sample as a whole holds those more often.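 In brief: 96-well plates, 48 h treatment, single concentration, percent growth endpoint.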 A number with no mark means an inactive call. Calls of active or inactive are those of the source. The calls were made as follows: active = growth percent below 10; inactive = the rest.

Columns and labels:
Test in all cases: NCI-60 one-dose screen, 48 h (100 = growth as untreated, 0 = no growth, -100 = all killed)
Conditions in all cases: 10 µM
NCI-H23 lung = system: NCI-H23 lung
NCI-H226 lung = system: NCI-H226 lung
NCI-H322M lung = system: NCI-H322M lung
HOP-62 NSCLC = system: HOP-62 NSCLC
NCI-H460 lung = system: NCI-H460 lung
HOP-92 NSCLC = system: HOP-92 NSCLC
NCI-H522 lung = system: NCI-H522 lung
A549/ATCC NSCLC = system: A549/ATCC NSCLC
786-0 renal = system: 786-0 renal
COLO 205 colon = system: COLO 205 colon
DU-145 prostate = system: DU-145 prostate
K-562 leukemia = system: K-562 leukemia
MALME-3M melanoma = system: MALME-3M melanoma
MDA-MB-231 breast = system: MDA-MB-231 breast
SF-268 CNS = system: SF-268 CNS
SF-295 CNS = system: SF-295 CNS
SF-539 CNS = system: SF-539 CNS
UACC-257 melanoma = system: UACC-257 melanoma
M14 melanoma = system: M14 melanoma
RXF 393 renal = system: RXF 393 renal

| Structure (SMILES) | growth (NCI-H23 lung) | growth (NCI-H226 lung) | growth (NCI-H322M lung) | growth (HOP-62 NSCLC) | growth (NCI-H460 lung) | growth (HOP-92 NSCLC) | growth (NCI-H522 lung) | growth (A549/ATCC NSCLC) | growth (786-0 renal) | growth (COLO 205 colon) | growth (DU-145 prostate) | growth (K-562 leukemia) | growth (MALME-3M melanoma) | growth (MDA-MB-231 breast) | growth (SF-268 CNS) | growth (SF-295 CNS) | growth (SF-539 CNS) | growth (UACC-257 melanoma) | growth (M14 melanoma) | growth (RXF 393 renal) |
| --- | --- | --- | --- | --- | --- | --- | --- | --- | --- | --- | --- | --- | --- | --- | --- | --- | --- | --- | --- | --- |
| CC(C)(C)CC(C)(C)c1ccc(O)c(Cc2ccc(Cl)cc2Cl)c1 | -85.9% (active) | -83.8% (active) | -89.6% (active) | -88.4% (active) | -68.1% (active) | -90.6% (active) | -84.7% (active) | -88.5% (active) | -92.8% (active) | -71.4% (active) | -89.2% (active) | -59% (active) | -89.4% (active) | -88.4% (active) | -83.6% (active) | -91.6% (active) | -75.5% (active) | -66.1% (active) | -87.9% (active) | – |
| COc1ccc(-c2nnc(COc3ccc(NC(=O)Nc4ccccc4)cc3F)o2)cc1 | 92.4% | 95.2% | 90.1% | 89.2% | 84.4% | 52.2% | 52.5% | 93.3% | 79.1% | 110% | 83.3% | 71.8% | 84.1% | 74.8% | 78.6% | 98.6% | 86.4% | 96.8% | 89.8% | 94.5% |
| NC(=O)C12C(=O)NC(=O)C1(C(=O)O)C21CCCC1 (stereo not drawn) | 109% | 110% | 104% | 110% | 117% | 102% | 111% | 99% | 101% | 115% | 133% | 108% | – | 98.9% | 114% | 110% | 113% | 103% | 105% | 122% |
| CCCc1c(CC)c(=N)c2ccccc2n1C | 88% | 83.2% | 71% | 68.2% | 65.9% | 76.1% | 73.6% | 50.4% | 41% | -18.5% (active) | 62% | -3.78% (active) | -88.7% (active) | 43.1% | 79.5% | -51.9% (active) | 68.1% | -64.1% (active) | -61.6% (active) | 8.09% (active) |
| Cc1ccc(S(=O)(=O)N2CCc3ccccc3CC2)cc1 | 54.5% | 54.3% | 99% | 97.9% | 90.8% | 71.9% | 74.1% | 72.1% | 79.3% | 81% | 84.1% | 63.9% | – | 83.7% | 97.5% | 73% | 97% | 52.7% | 80.6% | 80.3% |
| Cn1c(N)c(N=Cc2ccccc2)c(=O)n(C)c1=O | 103% | 108% | 114% | 96.3% | 114% | 102% | 101% | 105% | 103% | 106% | 124% | 95.8% | – | 98.8% | 110% | 124% | 119% | 108% | 98.7% | 121% |
| N#C/C(=C\N1C(=O)/C(=C/c2cccc([N+](=O)[O-])c2)SC1=S)c1nc2ccccc2s1 | 68.9% | 77.2% | 92.9% | 73.1% | 94.7% | 8.99% (active) | 57.8% | 70% | 88.3% | 101% | 99.6% | 77.1% | – | 79.7% | 85.3% | 86.9% | 80.3% | 68.3% | 81% | 105% |
| COc1cc(/C=C/C(=O)c2cc(-c3ccccc3)ccc2O)cc(OC)c1OC | 66.3% | 93.4% | 86.1% | 83.8% | 67.6% | 61.3% | 54.9% | 85% | 94% | 91.5% | 91% | 34% | – | 71% | 83.2% | 74.6% | 80.2% | 69.9% | 96.7% | 97.8% |
| CCOc1nc(-c2ccccc2)cc2c(O)c(C(=O)NC(C)C)[nH]c(=O)c12 | 97% | 105% | 120% | 99.7% | 105% | 58.2% | 88.3% | 104% | 112% | 118% | 107% | 95% | – | 106% | 105% | 89.9% | 99.3% | 84.8% | 101% | 78.1% |
| Nc1cc2c(cc1Cl)-c1ccc(Cl)cc1C2=O | 98.3% | 105% | 103% | 90.2% | 96.6% | 78.1% | 90.3% | 85.7% | 103% | 95.1% | 105% | 89.9% | – | 82.5% | 93.8% | 115% | 78.2% | 103% | 104% | 131% |
| CCCCCN(CCCCC)C(C)C(O)c1ccc2cc(Cl)c3ccccc3c2c1 (stereo not drawn) | 84.9% | 86.2% | 103% | 92.1% | 80.5% | 55.9% | 90% | 102% | 98.5% | 83.9% | 109% | 81.4% | – | 92.7% | 102% | 82.7% | 104% | 97.7% | 93.1% | 97.5% |
| COC1OC2COC(c3ccccc3)OC2C(=O)C1NC(=O)c1ccccc1 (stereo not drawn) | 100% | 106% | 106% | 86.9% | 97.2% | 79.3% | 95.2% | 105% | 109% | 97.2% | 95.6% | 127% | – | 94.1% | 99.1% | 88.5% | 101% | 104% | 99.8% | 122% |
| Nc1ccc2c(c1)Cc1cc(N)c(Cl)cc1-2 | 103% | 107% | 88.1% | 109% | 105% | 76.4% | 92.2% | 88.2% | 97.7% | 105% | 119% | 104% | – | 88.4% | 113% | 99.1% | 95.9% | 94.5% | 107% | 110% |
| Cc1ccc(Cl)cc1Nc1nc(C(F)(F)F)ccc1C(=O)N/N=C/c1c(Cl)cccc1Cl | 6.65% (active) | -40.5% (active) | 17.8% | 7.32% (active) | -0.639% (active) | -31% (active) | -16.7% (active) | -9.23% (active) | -32.6% (active) | -51.5% (active) | 2.91% (active) | 6.49% (active) | – | -12.2% (active) | -7.33% (active) | -17.7% (active) | -17% (active) | -27.3% (active) | 11.3% | -53.7% (active) |
| CCOC(=O)c1cc2c(n1Cc1cccc(OC)c1)-c1oncc1CC2 | 48.9% | 50% | -0.987% (active) | 37.8% | 10% | 30.5% | 13.7% | 42.6% | 36.5% | 9.01% (active) | 48.4% | 18.5% | – | 52.7% | 44.8% | 3.54% (active) | 15.8% | 43.6% | 16.8% | 11.2% |
| CC(=O)Nc1ccc2c(c1)C(N1CC3CCC(CC3)C1)c1ccccc1-2 (stereo not drawn) | 90.7% | 85% | 115% | 96.5% | 64.3% | 64.2% | 108% | 85.9% | 92.5% | 68.6% | 109% | 58.9% | – | 91.6% | 92.7% | 101% | 97.2% | 84.1% | 102% | 81.9% |
| CCOC(=O)c1c(Cl)c2c(n1Cc1cccc(OC)c1)-c1oncc1CC2 | 50.5% | 56.9% | -7.41% (active) | 37.5% | 9.8% (active) | 31% | 5.7% (active) | 45% | 33.7% | 19.9% | 21.6% | 17.6% | – | 57.1% | 44.5% | -1.65% (active) | 5.6% (active) | 49.1% | 17.9% | 46.5% |
| Cc1ccc(S(=O)(=O)Oc2ccccc2-c2ccccc2)cc1 | 47.2% | 53.5% | 47.9% | 42% | 9.27% (active) | 33% | 15% | 42.4% | 38.4% | 8.93% (active) | 34% | 15.3% | – | 55.9% | 42.5% | 8.37% (active) | 8.87% (active) | 54.4% | 6.11% (active) | 28.9% |
| Cn1c(=O)c2[nH]c(C(O)c3ccc(Cl)cc3)nc2n(C)c1=O (stereo not drawn) | 98.8% | 103% | 111% | 94.7% | 100% | 76.1% | 96.7% | 96.3% | 98.6% | 102% | 104% | 113% | – | 100% | 104% | 104% | 105% | 97.7% | 90.6% | 120% |
| COc1ccc2c(c1)/C(=C/c1cc(OC)c(OC)c(OC)c1)C(=O)N2C | 34.2% | 19.3% | 39.5% | 57.5% | -6.11% (active) | -7.03% (active) | -15.1% (active) | 14.5% | 29.4% | -36.8% (active) | -0.621% (active) | 0.985% (active) | – | 20.9% | 0.418% (active) | -30.1% (active) | -22% (active) | -6.05% (active) | 8.46% (active) | -60.8% (active) |
| Nc1c(C(=O)Nc2ccccc2F)sc2nc3c(cc12)C(=O)CCC3 | 42.8% | 75.1% | 68.8% | 42.7% | 11.4% | 53.6% | -15.2% (active) | 22% | 41.5% | 5.76% (active) | 8.4% (active) | 26.3% | – | 48.9% | 54.9% | 3.17% (active) | 10.5% | 66.9% | 19.2% | 9.63% (active) |
| Cc1cc(C#Cc2ccccc2)ccc1-n1c(/C=C/c2cc(O)ccc2O)nc2ccccc2c1=O | -11.6% (active) | -41% (active) | -19.5% (active) | -33.1% (active) | -48.5% (active) | -17.9% (active) | -74.6% (active) | 8.93% (active) | 17.4% | -65.9% (active) | 2.27% (active) | 7.36% (active) | – | -24.2% (active) | 5.15% (active) | -14.6% (active) | -20.9% (active) | 20% | -3.57% (active) | -27.9% (active) |
| CCOC(=O)C(CCC1=NC(C)(C)CC(C)O1)C(=O)OCC (stereo not drawn) | 77.7% | 95.1% | 137% | 93.8% | 51.5% | 95.3% | 62.5% | 101% | 107% | 92% | 10.4% | 85% | – | 106% | 98% | 74.5% | 102% | 105% | 84% | 85% |
| O=[N+]([O-])c1ccc(-c2nc(-c3ccccc3)c(-c3ccccc3)n2-c2ccccc2)cc1 | 25.2% | 57% | 58.5% | 38.2% | 36.4% | -12.6% (active) | -11.7% (active) | 34.6% | 57.3% | 68.1% | 49.4% | -25% (active) | – | 14.3% | 65.8% | 16.6% | 57.8% | 57.4% | 49.6% | 73.9% |
